JMJD2A Tudor: qHTS Assay for Inhibitors of JMJD2A-Tudor Domain | AlphaScreen JMJD2A-Tudor / H3K4me3 peptide binding | Potency, µM (series often up to 114 µM), without a hit: at the highest dose activity change, negative = inhibition, hits mostly inhibitors | 4.4% of 390,000 active | AID 504339, 2011; note: % is set by controls: 0 for no effect and ±100 for the full control effect; nearly all actives have a fitted effect of over 50% in size
ALOX12 inh: Primary qHTS assay for inhibitors of human arachidonate 12S-lipoxygenase (ALOX12): Round 2; Potency, µM (doses to about 108 µM), for the others: at the top dose activity change, negative = inhibition, usual class: inhibitors; 1.1% of 580,000 active; Polyunsaturated fatty acid lipoxygenase ALOX12 (Homo sapiens), P18054; purified 12hLO, xylenol orange hydroperoxide absorbance; note: % is set by controls: 0 for no effect and ±100 for the full control effect
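Purified human 12hLO at 150 nM in 25 mM Hepes, 0.01% Triton X-100, pH 7.0, preincubated 15 min at room temperature with compound. Reaction started with 40 uM arachidonic acid, 30 min at room temperature. Hydroperoxide measured by Fe-xylenol orange, 573/405 nm absorbance ratio.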
G9a inh: qHTS Assay for Inhibitors of Histone Lysine Methyltransferase G9a; Histone-lysine N-methyltransferase EHMT2 (Homo sapiens), Q96KQ7; G9a H3K9 monomethylation, AlphaScreen, 2 h; Potency, µM (highest dose often 102 µM), without a hit: at the highest dose activity, negative = inhibition, most hits filed as inhibitors; 8.8% of 350,000 active; AID 504332, 2011; note: % is set by controls: 0 for no effect and ±100 for the full control effect; nearly all actives have a fitted effect of over 75% in size
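AlphaScreen read-out: biotin-H3K9 peptide (500 nM) methylation by 20 nM enzyme with 20 uM SAM, 2 h at room temperature after 15 min compound preincubation; anti-monomethyl H3K9 antibody plus donor/acceptor beads, 10 min dark.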
Sfp PPTase inh: qHTS Assay for Inhibitors of Bacillus subtilis Sfp phosphopantetheinyl transferase (PPTase); 4'-phosphopantetheinyl transferase ffp (Bacillus subtilis), Q9F4F7; Biochemical Sfp PPTase activity, qHTS; Potency, µM, for inactives: largest response in the series, negative = inhibition, usual class: inhibitors; 3.5% of 310,000 active;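 note: the enzyme is Sfp with the accession as filed and its product quenches rhodamine fluorescence; 0% = enzyme reaction without inhibitor and -100% = no enzyme wells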
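Fluorescence-quenching assay: 15 nM Sfp-PPTase preincubated 15 min at room temperature with compound, then 5 uM rhodamine-CoA and 12.5 uM BHQ-2-labelled YbbR peptide added. Fluorescence (ex 525/em 598 nm) read at start and after 30 min; difference gives rate.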
BAZ2B block: qHTS Assay for Inhibitors of BAZ2B; Bromodomain adjacent to zinc finger domain protein 2B (Homo sapiens), Q9UIF8; AlphaScreen BAZ2B-H3K14Ac peptide displacement; Potency, µM (doses to about 114 µM), inactives show at the top dose activity change, negative = inhibition, hits mostly inhibitors; 4.4% of 360,000 active; AID 504333, 2011; note: % is set by controls: 0 for no effect and ±100 for the full control effect; nearly all actives have a fitted effect of over 60% in size
Target sequence (Q9UIF8 whole entry, looked up, the tested form may be a part): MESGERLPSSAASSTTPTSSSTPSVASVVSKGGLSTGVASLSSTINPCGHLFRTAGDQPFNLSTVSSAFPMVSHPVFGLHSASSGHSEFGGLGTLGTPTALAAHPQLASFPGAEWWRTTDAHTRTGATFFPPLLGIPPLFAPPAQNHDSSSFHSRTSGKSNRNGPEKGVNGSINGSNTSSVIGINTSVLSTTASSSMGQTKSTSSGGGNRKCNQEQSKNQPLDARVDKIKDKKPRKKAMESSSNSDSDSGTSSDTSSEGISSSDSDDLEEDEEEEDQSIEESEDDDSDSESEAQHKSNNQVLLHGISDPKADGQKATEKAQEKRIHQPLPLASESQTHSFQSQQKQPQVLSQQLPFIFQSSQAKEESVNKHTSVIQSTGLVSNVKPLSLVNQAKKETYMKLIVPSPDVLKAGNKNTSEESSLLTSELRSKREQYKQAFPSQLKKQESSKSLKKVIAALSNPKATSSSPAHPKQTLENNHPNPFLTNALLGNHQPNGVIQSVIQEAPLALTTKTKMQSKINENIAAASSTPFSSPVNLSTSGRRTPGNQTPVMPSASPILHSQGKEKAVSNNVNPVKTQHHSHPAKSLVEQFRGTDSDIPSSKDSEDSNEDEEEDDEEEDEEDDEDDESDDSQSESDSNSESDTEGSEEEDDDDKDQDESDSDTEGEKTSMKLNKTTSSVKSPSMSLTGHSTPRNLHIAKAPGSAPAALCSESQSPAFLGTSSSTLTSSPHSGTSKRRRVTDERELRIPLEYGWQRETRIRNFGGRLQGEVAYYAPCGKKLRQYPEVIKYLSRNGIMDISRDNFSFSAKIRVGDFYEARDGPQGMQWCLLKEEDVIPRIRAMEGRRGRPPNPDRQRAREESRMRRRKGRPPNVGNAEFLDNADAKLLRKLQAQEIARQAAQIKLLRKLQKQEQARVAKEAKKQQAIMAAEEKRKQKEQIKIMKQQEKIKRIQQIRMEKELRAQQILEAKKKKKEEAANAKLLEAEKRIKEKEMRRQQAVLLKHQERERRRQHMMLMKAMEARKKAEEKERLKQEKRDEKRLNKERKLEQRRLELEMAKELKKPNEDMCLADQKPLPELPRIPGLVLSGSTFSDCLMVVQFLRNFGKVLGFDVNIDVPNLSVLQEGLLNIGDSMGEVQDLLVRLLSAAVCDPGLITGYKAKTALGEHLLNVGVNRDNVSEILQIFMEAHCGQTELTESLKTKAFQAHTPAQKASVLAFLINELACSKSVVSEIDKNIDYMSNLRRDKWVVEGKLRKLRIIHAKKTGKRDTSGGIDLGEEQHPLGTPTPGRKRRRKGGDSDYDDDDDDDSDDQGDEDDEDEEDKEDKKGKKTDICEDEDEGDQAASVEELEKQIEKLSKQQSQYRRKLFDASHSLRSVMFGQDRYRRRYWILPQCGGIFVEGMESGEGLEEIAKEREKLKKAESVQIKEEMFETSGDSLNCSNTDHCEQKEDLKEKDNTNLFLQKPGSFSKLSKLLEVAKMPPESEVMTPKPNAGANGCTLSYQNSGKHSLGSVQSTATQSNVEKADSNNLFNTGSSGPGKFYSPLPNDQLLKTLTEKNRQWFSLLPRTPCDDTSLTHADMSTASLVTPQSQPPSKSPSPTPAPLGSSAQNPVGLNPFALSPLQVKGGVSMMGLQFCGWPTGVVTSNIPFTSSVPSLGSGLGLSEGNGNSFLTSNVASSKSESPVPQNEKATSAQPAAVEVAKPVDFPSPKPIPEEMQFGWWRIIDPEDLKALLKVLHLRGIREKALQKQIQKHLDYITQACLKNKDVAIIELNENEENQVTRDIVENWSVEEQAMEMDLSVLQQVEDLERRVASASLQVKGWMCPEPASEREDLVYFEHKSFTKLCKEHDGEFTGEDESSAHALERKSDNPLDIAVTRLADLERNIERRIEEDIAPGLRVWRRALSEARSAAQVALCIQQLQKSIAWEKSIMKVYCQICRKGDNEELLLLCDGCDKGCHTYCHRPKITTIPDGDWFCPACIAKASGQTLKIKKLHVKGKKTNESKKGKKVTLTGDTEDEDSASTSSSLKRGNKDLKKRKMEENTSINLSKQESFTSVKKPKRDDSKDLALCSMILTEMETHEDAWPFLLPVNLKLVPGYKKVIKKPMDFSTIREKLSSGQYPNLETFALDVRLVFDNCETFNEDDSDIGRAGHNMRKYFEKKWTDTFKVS
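Protein-peptide AlphaScreen: BAZ2B 50 nM, b-H3K14Ac 50 nM, 1x PBS pH 7.4 + 0.01% Tween-20. Preincubation 30 min RT; cpd 30 min RT (top 110 uM); beads 20 min RT, light-protected.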
HP1b chromo inh: HTS for Inhibitors of HP1-beta Chromodomain Interactions with Methylated Histone Tails; Chromobox protein homolog 1 (Homo sapiens), P83916; AlphaScreen HP1-beta / biotin-H3K9me3 peptide binding; Potency, µM (highest dose often 114 µM), for inactives: at the highest dose activity change, negative = inhibition, usual class: inhibitors; 0.56% of 390,000 active; AID 540317, 2011; note: nearly all actives have a fitted effect of over 70% in size
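AlphaScreen: HP1-beta (50 nM) preformed 30 min with biotin-H3(1-18)K9me3 peptide (50 nM) in PBS pH 7.4, 0.01% Tween-20. Compound added for 30 min at RT, then streptavidin donor/nickel chelate acceptor beads (10 ug/mL) for 30 min.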
Numbers without * were called inactive; ? = inconclusive; . = no result shown; ! = not confirmed by another sample; [ ] = another dose, or the depositor's remark. Compounds with a hit are over-represented: about 8.7% of the library has one in this group of screens. Calls come from the whole dose curve; as a rule, active = well fitted curve in the direction sought with a large enough effect; inconclusive = small, poorly fitted or top-dose-only effect, or another doubt; inactive = no such curve, though single readings can be large; an effect the other way counts as inactive or inconclusive. Potency is the fitted concentration of half-maximal effect.

SMILES	JMJD2A Tudor	ALOX12 inh	G9a inh	Sfp PPTase inh	BAZ2B block	HP1b chromo inh
COc1cc2c(cc1OC1CCCC1)NC(=O)C21CCN(C(=O)c2ccccc2)CC1	.	-17%[176 µM]	.	.	.	.
CNCCc1ccc(O)c(O)c1	-11%	?	32µM*	56µM*	.	?
COCc1cn(C[C@H]2C[C@@H]3CCN2C[C@@H]3C(=O)N2CCCC2)nn1	.	15%[176 µM]	.	.	.	.
CC(C)NC(=O)CN(C)C(=O)c1cn(Cc2ccccc2)c2ccccc12	.	-6%	.	.	.	.
CCOc1ccc2nc(N=Nc3c(O)[nH]c(=O)[nH]c3=O)sc2c1	-11%[11.4 µM]	-28%	.	10%	45µM*	-6%
CCOc1cccc(CNCCc2ccc(OC)cc2)c1	.	-48%	.	.	.	.
CC(C)=CCSc1nnc([C@@H](N)Cc2c[nH]c3ccccc23)o1	?	-13%	3.5µM*	-1%	-8%	?
NC(Cc1ccccc1)c1cc2ccccc2[nH]1 (stereo not given)	.	-1%	.	.	.	.
CC(=O)OC(CC(=O)O)C[N+](C)(C)C (stereo not given)	-24%	-3%	17%	10%	4%	23%
O=C1N(Cc2cccnc2)C[C@H]2CN(C3CCOCC3)CCN12	.	8%[176 µM]	.	.	.	.
N[C@@H](Cc1cc(I)c(O)c(I)c1)C(=O)O	11µM*	0.51µM*!	6.3µM*!	?	7%	?
CC[C@H]1CN2CC[C@H]1C[C@@H]2CNCc1cc2ccccc2o1	.	52%[176 µM]	.	.	.	.
COc1cccc(N2CC3CCC(C2)N3CC(F)(F)F)n1	.	0%[6.33 µM]	.	.	.	.
CN(C)C(=O)Oc1ccc(Cl)c2cccnc12	8%	-4%	-5%[59 µM]	24%	-12%	39%
CN(C)c1ccc(C(=O)N2CCC3(CC2)c2nccn2-c2ccccc2CN3C)cc1	.	36%	.	.	.	.
CCCc1cc(=O)oc2cc(OCC(=O)N3CCN(Cc4ccc5c(c4)OCO5)CC3)ccc12	-32%	9%	-36%	-2%	50µM*	23%
Cc1cccc(CC(=O)N2[C@H]3CC[C@@H]2c2cnc(-c4ccccc4)nc2C3)c1	.	27%	.	.	.	.
CCOC(=O)CC(SP1(=S)OCC2(CCCCC2)CO1)C(=O)OCC (stereo not given)	36%	-20%	.	.	.	68%
O=C(O)CC1(CNC(=O)Cn2ccc3c(Cl)cccc32)CCCCC1	.	-19%	.	.	.	.
O=C(NCCc1cnc2ccccn12)C1CC2(CCNCC2)CN1 (stereo not given)	.	7%	.	.	.	.
Cc1ccc(/C=C2\C(=O)NC(=S)N(c3ccccc3F)C2=O)s1	71µM*	40µM*	?	14µM*	50µM*	?
Cc1o[nH]c(=O)c1CC(N)C(=O)O (stereo not given)	.	.	21µM*!	.	.	.
Cc1ccc(-c2nc(N3CCOCC3)s[n+]2-c2ccccc2)cc1	8.9µM*	20µM*	0.89µM*	?	?	?
CCCCCCC1CC(C)(C(=O)CNc2nncs2)OC1=O (stereo not given)	-13%	-25%	14µM*	-2%	-32%	9%
COc1ccc2c(c1)C1(CCN(C(=O)c3ccccc3Br)C1)C(=O)N2 (stereo not given)	.	32µM*	.	.	.	.
SMILES	JMJD2A Tudor	ALOX12 inh	G9a inh	Sfp PPTase inh	BAZ2B block	HP1b chromo inh
CN(C)c1ccc(C(O)P(=O)(OCc2ccccc2)c2ccc(N(C)C)cc2)cc1 (stereo not given)	89µM*	?	15%[12.7 µM]	-7%	40µM*	?
CN(C)c1ccc(C(=O)NC[C@H]2C[C@@H]3CCN2C[C@@H]3CN2CCc3ccccc3C2)cc1	.	2%[176 µM]	.	.	.	.
CC1=C2C[C@@H]3[C@@H](CC=C4C[C@@H](O)CC[C@@]43C)[C@@H]2CC[C@]12O[C@H]1C[C@H](C)CN[C@H]1[C@H]2C	.	5%[57.4 µM]	.	.	.	.
NS(=O)(=O)c1nc[nH]c1[N+](=O)[O-]	20µM*	-10%	.	.	.	5%
COc1ccc(/C=C2/C(=O)NC(=S)N(C3CC3)C2=O)cc1CN1C(=O)c2ccccc2C1=O	25µM*	?	3.5µM*	25µM*	50µM*	?
FC(F)(F)CN1C2CCC1CN(c1nc(Cl)nc3nc[nH]c13)C2	.	-1%[6.33 µM]	.	.	.	.
COc1ccc(CN2C(=O)NC(=O)/C(=C\c3cc(OC)c(OC)c(OC)c3)C2=O)cc1	50µM*	?	?	-9%	?	-24%
c1ccc([C@H]2CNCc3ccccc32)cc1	.	127%	.	-7%	.	.
COC(=O)C(O)(c1ccc(NC(=S)NC(=O)c2ccc(Cl)cc2Cl)c(C)c1)C(F)(F)F (stereo not given)	79µM*	?	1%[59 µM]	-27%	-35%	-20%
N#Cc1cccc(-c2ccc(=O)n3c2[C@@H]2C[C@@H](CN(C(=O)NC4CCCCC4)C2)C3)c1	.	1%[176 µM]	.	.	.	.
CCOc1cc(/C=C2/C(=O)NC(=O)N(c3ccc(CC)cc3)C2=O)ccc1OC(=O)c1cccs1	79µM*	.	29%[0.501 µM]	79µM*	50µM*	13%
COc1ccc(N2C(=O)/C(=C/C=C/c3ccccc3[N+](=O)[O-])C(=O)NC2=S)cc1	13µM*	11µM*	6.3µM*	35µM*	50µM*	25µM*
CN1CCN(c2ccc([N+](=O)[O-])c(N3CCCCC3)c2)CC1	-33%	-19%	56µM*	2%	?	26%
Cc1ccc2[nH]c(C)c(CCNCc3ccco3)c2c1	?	-10%	?	4%	?	-9%[57 µM]
O=C(NC[C@H]1C[C@@H]2CCN1C[C@@H]2CN1CCCCC1)c1ccc(C(F)(F)F)cc1	.	1%[176 µM]	.	.	.	.
Cc1ccc2[nH]c3c(c2c1)CN(C(=O)CN1C[C@H]2C[C@@H](C1)c1cccc(=O)n1C2)CC3	-25%	-12%	50µM*	8%	-27%	58%
O=C1CC(N2CC=C(c3ccc(F)cc3)CC2)C(=O)N1c1ccc(F)cc1 (stereo not given)	?	?	25µM*	3%	-12%	31%
COCCO[C@H]1COCCN(C2CCOCC2)C1	.	39%[176 µM]	.	.	.	.
CCC1CCCCN1C(=O)CCl (stereo not given)	.	-47%	.	.	.	.
Cc1cc(/C=C2\C(=O)NC(=O)N(c3cccc(Br)c3)C2=O)c(C)n1C	-11%	?	22%[59 µM]	2%	4%	26%
CCCCOP(=O)(c1ccc(N(C)C)cc1)C(Nc1ccccc1)c1ccccc1 (stereo not given)	?	-28%	45µM*	-23%	?	-32%

High-throughput results: PubChem, National Center for Advancing Translational Sciences (NCATS)
